Assay results reported in PubChem BioAssay (NCATS).
Records with an inconclusive call do not appear. Values without a mark were called inactive. Active and inactive are the calls of the source. Calls follow the shape of the dose curve; as a rule, active = well fitted inhibition curve with a large enough effect; inconclusive = small, poorly fitted or top-dose-only effect; inactive = no such curve, though single readings can be large or run the other way.
Potency is read from the fitted curve at half-maximal effect.

Assay: BET inhibitor-based combinations targeting novel dependencies in MECOM-rearranged (r) AML: SET-2 cell line (AID 2202231); also: nearly all actives have a fitted effect of over 35% in size;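 as to viability: plate controls were DMSO treated cells for no effect and wells without cells for full effect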
Conditions: SET-2 AML cells viability, CellTiter-Glo luminescence, 48 h; viability: active compounds read low, series mostly up to about 46 µM
Procedure, shortened: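 AML cell lines seeded at 500 cells/well, treated with 11-point dose curves for 48 h. Viability by CellTiter-Glo luminescence, normalised to DMSO and empty wells; activity expressed as AUC and per-cell-line Z-transformed AUC.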
Molecule `CC1=C(/C=C/C(C)=C/C=C/C(C)=C/C=C/C=C(C)/C=C/C=C(C)/C=C/C2=C(C)CCCC2(C)C)C(C)(C)CCC1` has a viability of 103%. In the case of `COc1ccccc1C(=O)Nc1cc2c(cc1N1CCNC[C@H]1C)n(C)c(=O)n2C`, the viability is reported as 103%. In the case of `O=C(NCc1ccccc1)[C@H](Cc1ccccc1)NC(=O)[C@H]1O[C@@H]1C(=O)NCCc1ccc(O)cc1`, the viability is reported as 105%. For `CCOc1cc(/C=C2/C(=O)N(c3ccccc3)N=C2C)cc(Cl)c1OCC(=O)OC`, the viability was 103%. In the case of `C=CC(=O)Nc1cccc(Oc2nc(Nc3ccc(N4CCN(C)CC4)cc3)nc3ccsc23)c1`, the Potency is reported as 26.3 µM (active). In the case of `Cc1ncsc1-c1ccc([C@H](C)NC(=O)[C@@H]2C[C@@H](O)CN2C(=O)[C@@H](NC(=O)COCCCOCCNC(=O)C[C@@H]2N=C(c3ccc(Cl)cc3)c3c(sc(C)c3C)-n3c(C)nnc32)C(C)(C)C)cc1`, the Potency is reported as 3.72 µM (active). With `O=c1sn(-c2cccc3ccccc23)c(=O)n1Cc1ccccc1` the viability was 92.2%. Molecule `CN(C)Cc1cccc(N=C(c2ccccc2)c2c(O)[nH]c3cc(C(N)=O)ccc23)c1` has a viability of 78%. With `CC(C)(C)c1nc2c3cc[nH]c(=O)c3c3cc(F)ccc3c2[nH]1` the Potency was 1.18 µM (active). For `CC(C)(C(=O)NCC(F)(F)C(F)(F)F)C(=O)N[C@@H]1C(=O)Nc2ccccc2-c2ccccc21`, the viability was 105%. For `N#C/C(=C1/Nc2ccccc2S1)c1ccnc(OCc2ccc(CN3CCOCC3)cc2)n1`, the Potency was 20.9 µM (active). Molecule `CC1=NN(c2ccc(C(=O)O)cc2)C(=O)/C1=C/c1ccc(-c2cc(C)c(C)cc2[N+](=O)[O-])o1` has a viability of 112%. With `CC#Cc1cncc(-c2ccc3c(c2)[C@@]2(N=C(C)C(N)=N2)C2(CCC(OC)CC2)C3)c1` (some centres not stated) the viability was 107%. `O=C1OC2(CCC(C(=O)Nc3ccn(-c4ccccc4F)n3)CC2)c2cnccc21` (configuration not stated) showed a viability of 90.4%. With `CN(C)CC[C@H](CSc1ccccc1)Nc1ccc(S(=O)(=O)NC(=O)c2ccc(N3CCN(Cc4ccccc4-c4ccc(Cl)cc4)CC3)cc2)cc1[N+](=O)[O-]` the Potency was 10.5 µM (active). For `CC(C)(C)c1[nH]cnc1/C=c1\[nH]c(=O)/c(=C/c2ccccc2)[nH]c1=O`, the Potency was 0.0833 µM (active). `CC[C@H](C)C(=O)O[C@H]1C[C@H](O)C=C2C=C[C@H](C)[C@H](CC[C@@H](O)C[C@@H](O)CC(=O)O)[C@H]21` showed a viability of 113%. With `COc1cc(C)c(/C=C/C(C)=C/C=C/C(C)=C/C(=O)O)c(C)c1C` the viability was 101%. For `CCNCCS(=O)(=O)NC[C@@]1(c2ccccc2)SC(NC(=O)C(C)(C)C)=NN1C(=O)C(C)(C)C`, the Potency was 0.118 µM (active). With `CO[C@H]1O[C@@H]2O[C@@]3(C)CC[C@H]4[C@H](C)CC[C@@H]([C@H]1C)[C@@]24OO3` the Potency was 20.9 µM (active). With `Cc1ccc(NS(=O)(=O)c2cccc(C#N)c2)c2[nH]cc(C#N)c12` the Potency was 14.8 µM (active). In the case of `c1ccc2[nH]c(-c3cscn3)nc2c1`, the viability is reported as 111%. `CCOC(=O)c1ccc(C#Cc2ccc3c(c2)C(C)(C)CCS3)nc1` gave a viability of 106%. In the case of `Cn1cc(C2=C(c3cn(C)c4cc([N+](=O)[O-])ccc34)C(=O)NC2=O)c2ccccc21`, the Potency is reported as 2.35 µM (active). In the case of `CC1(N)CCN(c2cnc(-c3cccc(Cl)c3Cl)c(N)n2)CC1`, the viability is reported as 110%. `CCn1c(=O)c(-c2ccc(-c3cncc(C)n3)cc2Cl)cc2cnc(NCCC3CCN(C)CC3)nc21` gave a viability of 93.7%. In the case of `C[C@H]1CN(C2COC2)CCN1c1ccc(Nc2cc(-c3ccnc(N4CCn5c(cc6c5CC(C)(C)C6)C4=O)c3CO)cn(C)c2=O)nc1`, the viability is reported as 121%.
